Results published in the supplement of paper PMC8540655.

System: Aedes aegypti larvae
Experiment: larval motility relative to same well at 0 h (fraction); higher = more motile (less active compound), active = 0.4 or less
Conditions: 10 µM; 2 h
Protocol: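 MMV Pandemic Response Box compounds were tested at 10 µM (1% v/v DMSO) on Aedes aegypti larvae (18-24 h after hatching, about 10 per well, 96-well plates). Motility was quantified with INVAPP (200-frame movies) at 0, 2 and 24 h. Each well's motility was divided by its own 0 h score, and the median of 3 independent screens is reported.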

SMILES | larval motility
C[C@H]1[C@@H](c2cccc(C(F)(F)F)c2)OC(=O)N1C(=O)NCc1cncc2ccccc12 | 0.716 (inactive)
CC#C[C@]1(O)CC[C@H]2[C@@H]3CCC4=CC(=O)CCC4=C3[C@@H](c3ccc(N(C)C)cc3)C[C@@]21C | 0.693 (inactive)
O=C(O)c1ccccc1Sc1ncnc2sc3c(c12)CCC3 | 0.968 (inactive)
Oc1ccc(NCc2ccccc2OCc2ccccc2)cc1 | 0.844 (inactive)
C[C@@H](O)[C@H](N)C(=O)NS(=O)(=O)c1cccc(-c2ccc3[nH]ncc3c2)c1 | 0.665 (inactive)
O=c1nc(N2CCN(CC3CCCCC3)CC2)sc2c([N+](=O)[O-])cc(C(F)(F)F)cc12 | 0.712 (inactive)
O=C(CSc1nnc(Br)n1-c1ccc(C2CC2)c2ccccc12)Nc1ccc(C(=O)O)cc1Cl | 0.815 (inactive)
CC(C)(C)NC(=O)N[C@H](C(=O)N1C[C@H]2[C@@H]([C@H]1C(=O)NC(CC1CCC1)C(=O)C(N)=O)C2(C)C)C(C)(C)C (stereo not given in full) | 0.758 (inactive)
NC(=O)[C@@H]1CC[C@@H]2CN1C(=O)N2OS(=O)(=O)O | 1.06 (inactive)
CC(C)CCN1C(=O)C(C2=NS(=O)(=O)c3cc(NS(C)(=O)=O)ccc3N2)=C(O)[C@@H]2[C@H]3CC[C@H](C3)[C@@H]21 | 0.853 (inactive)
Cc1[nH]c2ccccc2c1CCNCc1ccc(/C=C/C(=O)NO)cc1 | 1.05 (inactive)
O=C(NC1CCCc2c1[nH]c1ccc(Cl)cc21)c1ccccn1 (stereo not given) | 1.38 (inactive)
COc1ccc(CNC(=O)C(NS(=O)(=O)c2ccc3nc(C)sc3c2)C(C)C)cc1 (stereo not given) | 0.329 (active)
Nc1nc(O)c2ncn(COC(CO)CO)c2n1 | 1.05 (inactive)
Cc1c(N)cccc1Cn1ccc(OCCc2cccs2)cc1=O | 0.953 (inactive)
O=C(CC1Sc2ncnn2C1=O)Nc1ccc(Br)cc1 (stereo not given) | 0.859 (inactive)
O=C(c1cc(O)nc2ccccc12)N1CCN(c2ccccc2)CC1 | 0.848 (inactive)
O=C(Nc1ccc(F)cc1)c1nn(-c2ccccc2)c(=O)cc1Cl | 1.14 (inactive)
C[C@@H]1O[C@@H]1P(=O)(O)O | 0.617 (inactive)
CCCCCOc1ccc(/C=C2\Oc3c(ccc(O)c3O)C2=O)c(O)c1 | 0.621 (inactive)

Same assay, conditions: 10 µM; 24 h

SMILES | larval motility
C[C@H]1[C@@H](c2cccc(C(F)(F)F)c2)OC(=O)N1C(=O)NCc1cncc2ccccc12 | 0.359 (active)
CC#C[C@]1(O)CC[C@H]2[C@@H]3CCC4=CC(=O)CCC4=C3[C@@H](c3ccc(N(C)C)cc3)C[C@@]21C | 0.826 (inactive)
O=C(O)c1ccccc1Sc1ncnc2sc3c(c12)CCC3 | 0.722 (inactive)
Oc1ccc(NCc2ccccc2OCc2ccccc2)cc1 | 1.62 (inactive)
C[C@@H](O)[C@H](N)C(=O)NS(=O)(=O)c1cccc(-c2ccc3[nH]ncc3c2)c1 | 0.913 (inactive)
O=c1nc(N2CCN(CC3CCCCC3)CC2)sc2c([N+](=O)[O-])cc(C(F)(F)F)cc12 | 1.04 (inactive)
O=C(CSc1nnc(Br)n1-c1ccc(C2CC2)c2ccccc12)Nc1ccc(C(=O)O)cc1Cl | 0.894 (inactive)
CC(C)(C)NC(=O)N[C@H](C(=O)N1C[C@H]2[C@@H]([C@H]1C(=O)NC(CC1CCC1)C(=O)C(N)=O)C2(C)C)C(C)(C)C (stereo not given in full) | 0.813 (inactive)
NC(=O)[C@@H]1CC[C@@H]2CN1C(=O)N2OS(=O)(=O)O | 1.3 (inactive)
CC(C)CCN1C(=O)C(C2=NS(=O)(=O)c3cc(NS(C)(=O)=O)ccc3N2)=C(O)[C@@H]2[C@H]3CC[C@H](C3)[C@@H]21 | 0.888 (inactive)
Cc1[nH]c2ccccc2c1CCNCc1ccc(/C=C/C(=O)NO)cc1 | 1.18 (inactive)
O=C(NC1CCCc2c1[nH]c1ccc(Cl)cc21)c1ccccn1 (stereo not given) | 1.01 (inactive)
COc1ccc(CNC(=O)C(NS(=O)(=O)c2ccc3nc(C)sc3c2)C(C)C)cc1 (stereo not given) | 0.365 (active)
Nc1nc(O)c2ncn(COC(CO)CO)c2n1 | 0.821 (inactive)
Cc1c(N)cccc1Cn1ccc(OCCc2cccs2)cc1=O | 0.875 (inactive)
O=C(CC1Sc2ncnn2C1=O)Nc1ccc(Br)cc1 (stereo not given) | 0.722 (inactive)
O=C(c1cc(O)nc2ccccc12)N1CCN(c2ccccc2)CC1 | 0.897 (inactive)
O=C(Nc1ccc(F)cc1)c1nn(-c2ccccc2)c(=O)cc1Cl | 0.91 (inactive)
C[C@@H]1O[C@@H]1P(=O)(O)O | 0.856 (inactive)
CCCCCOc1ccc(/C=C2\Oc3c(ccc(O)c3O)C2=O)c(O)c1 | 1.4 (inactive)
